Reference: PubChem BioAssay (Tox21)
Where “and” joins values, the source holds several entries; their conditions need not be identical. Identical values can stand only once. Records with an inconclusive call do not appear. Where a call stands in place of a potency, no number is given. A structure can be active in one record and inactive in another. Calls of active or inactive are those of the source. Unless noted, the call rests on the fitted dose curve; in most records, active means well fitted curve in the direction sought with a large enough effect in the repeat runs; inconclusive means weak or mixed curves; inactive means no such curve, though single readings can be large; an effect the other way counts as inactive or inconclusive.

How the values were obtained:
[1] = qHTS assay to identify small molecule agonists of the estrogen receptor alpha (ER-alpha) signaling pathway in the presence of an antagonist - cell viability counter screen (AID 1259386);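 further: series mostly up to about 92 µM; cells exposed to compounds for 22 h at 37 °C before the viability read; nearly all actives have a fitted effect of over 30% in size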
In short: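 VM7Luc4E2 cells (endogenous full-length ER-alpha, 4×ERE-luciferase) were held 5 days in phenol red-free medium with 10% charcoal-stripped FBS, plated, then given 10.0nM ICI-182,780 and compounds at 15 concentrations for 22hr at 37C; viability read by CellTiter-Fluor fluorescence.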

[2] = molecular target: Progesterone receptor (Homo sapiens) (UniProt P06401); assay: qHTS assay to identify small molecule agonists of the progesterone receptor (PR) signaling pathway (AID 1346784; calls by dose curve; further: nearly all actives have a fitted effect of over 30% in size)
Sequence of Progesterone receptor (Homo sapiens) (P06401 whole entry, looked up): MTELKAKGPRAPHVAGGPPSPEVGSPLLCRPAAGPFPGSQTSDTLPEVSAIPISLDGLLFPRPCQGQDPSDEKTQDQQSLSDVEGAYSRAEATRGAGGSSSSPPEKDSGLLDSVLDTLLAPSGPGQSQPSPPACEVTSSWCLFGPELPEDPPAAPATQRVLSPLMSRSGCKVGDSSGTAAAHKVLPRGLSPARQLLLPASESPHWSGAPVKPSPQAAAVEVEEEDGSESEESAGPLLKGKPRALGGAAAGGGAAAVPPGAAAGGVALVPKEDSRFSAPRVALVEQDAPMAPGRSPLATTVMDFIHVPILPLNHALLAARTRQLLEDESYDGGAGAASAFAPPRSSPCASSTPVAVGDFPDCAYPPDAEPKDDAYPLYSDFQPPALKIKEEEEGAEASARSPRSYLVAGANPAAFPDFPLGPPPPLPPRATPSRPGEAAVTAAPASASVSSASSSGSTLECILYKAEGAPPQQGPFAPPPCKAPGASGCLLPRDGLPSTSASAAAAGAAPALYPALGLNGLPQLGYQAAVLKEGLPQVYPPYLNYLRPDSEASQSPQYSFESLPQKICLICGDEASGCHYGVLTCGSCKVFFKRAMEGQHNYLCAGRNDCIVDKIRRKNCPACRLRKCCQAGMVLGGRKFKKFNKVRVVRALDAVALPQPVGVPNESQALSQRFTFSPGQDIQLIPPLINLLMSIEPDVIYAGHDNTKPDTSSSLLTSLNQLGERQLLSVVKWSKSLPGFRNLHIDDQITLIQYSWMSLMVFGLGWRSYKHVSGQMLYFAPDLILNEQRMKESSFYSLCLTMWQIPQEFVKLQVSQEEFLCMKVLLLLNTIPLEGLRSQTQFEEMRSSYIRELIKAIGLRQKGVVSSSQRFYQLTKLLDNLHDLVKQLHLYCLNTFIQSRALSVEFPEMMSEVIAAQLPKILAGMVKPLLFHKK
In short: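 Beta-lactamase reporter read-out: after 16 hr compound treatment at 37C and a further 2 hr at room temperature with LiveBLAzer B/G FRET substrate, fluorescence was measured in PR-UAS-bla HEK 293T cells grown in 2% charcoal-stripped serum.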

[3] = molecular target: Progesterone receptor (Homo sapiens) (UniProt P06401); assay: qHTS assay to identify small molecule antagonists of the progesterone receptor (PR) signaling pathway (AID 1346795; active means well fitted inhibition curve with a large enough effect in the signal ratio in the repeat runs, not every such curve was filed as active; the % refers to the signal ratio)
In short: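 Read-out is fluorescence from the LiveBLAzer B/G FRET substrate, cleaved by a UAS-controlled beta-lactamase in PR-UAS-bla HEK293T cells after 16 hr exposure to compound plus 1 nM promegestone (final), followed by 2 hr at room temperature.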

[4] = qHTS assay to identify small molecule antagonists of the progesterone receptor (PR) signaling pathway - cell viability counter screen (AID 1346798);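 further: HEK293T PR-UAS-bla cells stimulated with the agonist R5020; series mostly up to about 92 µM; nearly all actives have a fitted effect of over 50% in size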
In short: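 HEK293T PR-UAS-bla, 2% charcoal-stripped FBS; 4 hr pre-plate; cpd + R5020, 16 h 37C; LiveBLAzer read first; then CellTiter-Glo 30 min RT, luminescence.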

[5] = qHTS assay to identify small molecule agonists of the progesterone receptor (PR) signaling pathway - cell viability counter screen (AID 1346799; calls by dose curve; further: nearly all actives have a fitted effect of over 45% in size)
In short: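 Luminescence from CellTiter-Glo, added after the beta-lactamase FRET read in the same wells, gave cytotoxicity in PR-UAS-bla HEK293T cells treated with compounds for 16 hr at 37C.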

[6] = qHTS assay to identify small molecule antagonists of the TGF-beta/Smad signaling pathway - cell viability counter screen (AID 1346824); further: nearly all actives have a fitted effect of over 50% in size
In short: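 SBE-bla HEK 293T cells, incubated overnight, then compound plus 0.25 ng/mL TGF-beta1 (stock added) for 5 hr at 37 C. Viability was read in the same wells by CellTiter-Glo luminescence after 30 min at room temperature.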

[7] = qHTS assay to identify small molecule agonists of the TGF-beta/Smad signaling pathway - cell viability counter screen (AID 1346829); further: top concentration of the series differs between compounds; nearly all actives have a fitted effect of over 45% in size
In short: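 Here the cytotoxicity of library compounds is measured in SBE-bla HEK 293T cells treated for 5 hr, using CellTiter-Glo added to wells already read for the beta-lactamase reporter.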

[8] = qHTS assay to identify small molecule agonists of the TGF-beta/Smad signaling pathway (AID 1346859; active means well fitted activation curve with a large enough effect in the signal ratio in the repeat runs, not every such curve was filed as active; the % refers to the signal ratio; further: series mostly up to about 77 µM)
In short: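 SBE-bla HEK 293T, 4,000 cells/well, plated o/n; cpd in DMSO, 5 hr, 37 C/5% CO2; B/G FRET substrate 2 hr RT; ex 405, em 460/530 nm.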

[9] = molecular target: Thyrotropin-releasing hormone receptor (Homo sapiens) (UniProt P34981); assay: qHTS assay to identify small molecule antagonists of the thyrotropin-releasing hormone receptor (TRHR) signaling pathway (AID 1346877; active means well fitted inhibition curve with a large enough effect in the repeat runs, not every such curve was filed as active; further: series mostly up to about 51 µM)
Sequence of Thyrotropin-releasing hormone receptor (Homo sapiens) (P34981 whole entry, looked up): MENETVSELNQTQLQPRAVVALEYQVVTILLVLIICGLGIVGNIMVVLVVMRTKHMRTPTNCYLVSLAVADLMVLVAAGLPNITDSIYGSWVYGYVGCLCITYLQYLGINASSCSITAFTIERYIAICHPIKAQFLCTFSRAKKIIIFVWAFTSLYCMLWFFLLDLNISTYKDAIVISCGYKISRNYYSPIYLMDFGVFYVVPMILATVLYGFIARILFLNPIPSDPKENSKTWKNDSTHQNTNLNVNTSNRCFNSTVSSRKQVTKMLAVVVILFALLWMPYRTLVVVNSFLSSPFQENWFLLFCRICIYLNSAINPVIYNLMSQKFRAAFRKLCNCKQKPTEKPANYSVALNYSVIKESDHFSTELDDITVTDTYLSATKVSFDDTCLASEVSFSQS
In short: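 TRHR-expressing HEK293 cells were seeded, cultured 18 h at 37 °C, then loaded with calcium dye for 2 h. Compounds were pre-incubated 5 min at room temperature before 1 nM TRH (final) was added, and kinetic fluorescence was recorded for 3 min.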

[10] = Human pregnane X receptor (PXR) small molecule agonists, qHTS cell viability counter screen (AID 1346977); further: nearly all actives have a fitted effect of over 50% in size
In short: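 PXR-Luc HepG2, 2,000 cells/well, 5% charcoal-stripped FBS; 5hr settle; cpd 24hr, 37C/5% CO2; CellTiter-Fluor at 23hr, read 1hr later (fluorescence).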

[11] = Caspase-3/7 induction in HepG2 cells by small molecules, qHTS assay (AID 1346978); further: nearly all actives have a fitted effect of over 15% in size
In short: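 Wild-type HepG2 cells, 2,000/well, settled 5 hr at 37 C and 5% CO2, then compound-treated for 17 hr; caspase-3/7 activity read by luminescent Caspase-Glo 3/7 after 30 min at room temperature.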

[12] = Caspase-3/7 induction in CHO-K1 cells by small molecules, qHTS cell viability counter screen (AID 1346979); further: nearly all actives have a fitted effect of over 35% in size
In short: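 Cells (CHO-K1, wild type) are plated at 1,500 per well and incubated 5hr. Test compounds in DMSO are then pinned in, followed by 16hr at 37C and 5% CO2. Viability is read by CellTiter-Fluor fluorescence after 1hr.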

[13] = Caspase-3/7 induction in CHO-K1 cells by small molecules, qHTS assay (AID 1346980); further: nearly all actives have a fitted effect of over 15% in size
In short: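 Wild-type CHO-K1 cells exposed to compounds for 17hr at 37 C, 5% CO2. Caspase-3/7 activity then measured by Caspase-Glo 3/7 luminescence after 30min at room temperature.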

[14] = Caspase-3/7 induction in HepG2 cells by small molecules, qHTS cell viability counter screen (AID 1346981); further: series mostly up to about 92 µM; nearly all actives have a fitted effect of over 30% in size
In short: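 Wild-type HepG2 cells (2,000/well) were allowed to settle for 5 hr at 37 C, 5% CO2, then dosed with compounds in DMSO by pin transfer. After 16 hr at 37 C, CellTiter-Fluor was added and fluorescence read 1 hr later.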

[15] = molecular target: Nuclear receptor subfamily 1 group I member 2 (Homo sapiens) (UniProt O75469); assay: Human pregnane X receptor (PXR) small molecule agonists, qHTS assay (AID 1346982); further: nearly all actives have a fitted effect of over 35% in size; further: potency means the concentration at half of the fitted maximal effect
Sequence of Nuclear receptor subfamily 1 group I member 2 (Homo sapiens) (O75469 whole entry, looked up): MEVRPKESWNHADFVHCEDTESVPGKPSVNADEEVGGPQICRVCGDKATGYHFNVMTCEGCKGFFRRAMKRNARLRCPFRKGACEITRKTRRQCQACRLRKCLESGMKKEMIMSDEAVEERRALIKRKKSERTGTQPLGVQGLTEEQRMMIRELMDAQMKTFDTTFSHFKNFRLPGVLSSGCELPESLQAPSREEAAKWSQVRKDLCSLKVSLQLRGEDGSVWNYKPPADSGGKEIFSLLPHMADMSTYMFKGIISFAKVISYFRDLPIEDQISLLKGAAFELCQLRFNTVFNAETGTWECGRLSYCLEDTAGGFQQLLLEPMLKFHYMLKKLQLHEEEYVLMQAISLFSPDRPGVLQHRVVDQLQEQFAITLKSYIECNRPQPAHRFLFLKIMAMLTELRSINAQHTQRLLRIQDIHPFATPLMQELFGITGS
In short: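 PXR-Luc HepG2 cells (CYP3A4 promoter-driven luciferase) were seeded in medium with 5% charcoal-stripped FBS, left 5 hr at 37 C, then exposed to compounds in DMSO for 24 hr. Luminescence was read after ONE-Glo addition.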

[16] = molecular target: Nuclear receptor subfamily 1 group I member 2 (Rattus norvegicus) (UniProt Q9R1A7); assay: Rat pregnane X receptor (rPXR) activation by small molecules, qHTS assay (AID 1346983); details: rPXR luciferase reporter cells, One-Glo luminescence, 24 h; stronger effect = higher value; further: nearly all actives have a fitted effect of over 20% in size
Sequence of Nuclear receptor subfamily 1 group I member 2 (Rattus norvegicus) (Q9R1A7 whole entry, looked up): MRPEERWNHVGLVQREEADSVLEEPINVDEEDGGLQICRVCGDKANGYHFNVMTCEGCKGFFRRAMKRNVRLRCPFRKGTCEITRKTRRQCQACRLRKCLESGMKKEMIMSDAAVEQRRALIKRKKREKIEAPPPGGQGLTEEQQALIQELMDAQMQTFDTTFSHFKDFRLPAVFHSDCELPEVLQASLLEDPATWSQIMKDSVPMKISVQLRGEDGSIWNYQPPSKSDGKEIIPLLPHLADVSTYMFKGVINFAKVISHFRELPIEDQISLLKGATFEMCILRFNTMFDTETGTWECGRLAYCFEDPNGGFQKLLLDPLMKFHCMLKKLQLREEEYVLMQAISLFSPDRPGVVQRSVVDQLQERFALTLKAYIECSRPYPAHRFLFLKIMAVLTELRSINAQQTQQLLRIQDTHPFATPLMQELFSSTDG
In short: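 Cell-based rPXR activation assay: rPXR cells, 2,000 per well, rested 5hr at 37 C, then exposed to compounds in DMSO for 24 hr at 37 C. Luciferase activity read by One-Glo luminescence after 30 min at room temperature.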

[17] = molecular target: Nuclear receptor subfamily 1 group I member 2 (Homo sapiens) (UniProt O75469); assay: CYP3A4 induction through human pregnane X receptor (PXR) by small molecules, qHTS assay (AID 1346984); further: nearly all actives have a fitted effect of over 40% in size
In short: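 DPX-2 cells (HepG2 co-transfected with PXR and CYP3A4 promoter-luciferase) treated with compounds 24 h at 37C; luciferin-IPA CYP3A4 substrate 3uM final added for 3 h, then One-Glo; luminescence read. qHTS format.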

[18] = molecular target: Nuclear receptor subfamily 1 group I member 2 (Homo sapiens) (UniProt O75469); assay: Human pregnane X receptor (PXR) activation by small molecules, qHTS assay (AID 1346985); further: nearly all actives have a fitted effect of over 40% in size
In short: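 DPX-2 cells (HepG2 co-transfected with a PXR response element and a CYP3A4-promoter luciferase construct) were seeded at 2,000 per well, rested 5 hr at 37C, then exposed to DMSO-dissolved compounds for 24 hr. Activation was read as luciferase luminescence.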

[19] = molecular target: Thyrotropin receptor (Homo sapiens) (UniProt P16473); assay: qHTS assay to identify small molecule antagonists of the thyroid stimulating hormone receptor (TSHR) signaling pathway (AID 1259385; calls by dose curve; further: nearly all actives have a fitted effect of over 20% in size)
Sequence of Thyrotropin receptor (Homo sapiens) (P16473 whole entry, looked up): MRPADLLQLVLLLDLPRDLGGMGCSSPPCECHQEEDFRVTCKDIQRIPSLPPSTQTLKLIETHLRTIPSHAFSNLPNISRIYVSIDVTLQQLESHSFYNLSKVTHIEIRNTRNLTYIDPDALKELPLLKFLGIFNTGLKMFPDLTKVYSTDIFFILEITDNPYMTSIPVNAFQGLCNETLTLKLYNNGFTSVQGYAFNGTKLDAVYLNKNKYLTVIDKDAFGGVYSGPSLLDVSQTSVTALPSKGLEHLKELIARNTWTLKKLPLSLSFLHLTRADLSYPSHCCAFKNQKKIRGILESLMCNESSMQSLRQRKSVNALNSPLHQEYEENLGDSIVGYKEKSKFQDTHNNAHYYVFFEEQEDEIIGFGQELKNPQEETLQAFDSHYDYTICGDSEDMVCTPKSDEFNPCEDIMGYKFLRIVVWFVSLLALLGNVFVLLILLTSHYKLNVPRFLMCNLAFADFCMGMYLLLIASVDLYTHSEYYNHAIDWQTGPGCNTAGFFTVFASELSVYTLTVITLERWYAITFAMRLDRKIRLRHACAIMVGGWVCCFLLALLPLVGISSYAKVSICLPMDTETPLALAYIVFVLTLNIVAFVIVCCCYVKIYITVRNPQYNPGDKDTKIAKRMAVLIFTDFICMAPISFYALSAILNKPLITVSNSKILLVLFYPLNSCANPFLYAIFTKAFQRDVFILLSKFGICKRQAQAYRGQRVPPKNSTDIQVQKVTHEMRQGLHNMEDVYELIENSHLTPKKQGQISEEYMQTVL
In short: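 TSHR-HEK293 cells (800/well) plated 18 h, then compounds with Ro20-1724 and TSH at 1.5 ng/mL final, 30 min at room temperature. cAMP quantified by HTRF (cAMP-d2/anti-cAMP-cryptate, 1 h); 15 concentrations in triplicate.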

[20] = molecular target: Thyrotropin-releasing hormone receptor (Homo sapiens) (UniProt P34981); assay: qHTS assay to identify small molecule agonists of the thyrotropin-releasing hormone receptor (TRHR) signaling pathway (AID 1346891; calls by dose curve; further: series mostly up to about 58 µM)
In short: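 Intracellular calcium rise, read as fluorescence every second for 3 min, served as the agonist signal in dye-loaded HEK293 cells expressing TRHR; each compound ran at 15 concentrations in triplicate.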

Compound | Potency [1] | Potency [2] | Potency [3] | Potency [4] | Potency [5] | Potency [6] | Potency [7] | outcome [8] | Potency [9] | Potency [10] | Potency [11] | Potency [12] | Potency [13] | Potency [14] | Potency [15] | max activation [16] | outcome [17] | outcome [18] | outcome [19] | Potency [20]
Clc1nc(Cl)nc(Cl)n1 | inactive | inactive | inactive | inactive | inactive | inactive | inactive | inactive | inactive | inactive | inactive | inactive | inactive | inactive |  |  |  |  |  | 
C[C@]12CCC(=O)C(O)=C1CC[C@@H]1[C@@H]2CC[C@]2(C)C(=O)CC[C@@H]12 | inactive | inactive |  |  | inactive | inactive | inactive | inactive |  | inactive | inactive | inactive | inactive | inactive | 54.5 µM (active) and inactive | -2.61% (inactive) | inactive | inactive |  | 
CCCCN(CC)c1c([N+](=O)[O-])cc(C(F)(F)F)cc1[N+](=O)[O-] |  |  | inactive | inactive | inactive | inactive | inactive | inactive | inactive | inactive | inactive | inactive | inactive | inactive | 27.7 µM (active) and 7.7 µM (active) |  |  |  | inactive | inactive
O=C(O)C(F)(F)C(F)(F)C(F)(F)C(F)(F)C(F)(F)C(F)(F)C(F)(F)F |  |  |  | inactive |  | inactive | inactive | inactive | inactive | inactive | inactive | inactive | inactive | inactive | inactive |  |  |  | inactive | inactive
CCC(C)c1ccc(O)cc1 (stereo not given) |  | inactive | inactive | inactive | inactive | inactive | inactive | inactive | inactive | inactive | inactive | inactive | inactive | inactive |  |  |  |  |  | 
